# Reference: PubChem BioAssay (NCATS)
# Records with an inconclusive call do not appear. Entries that show only a call come without a potency. Unmarked numbers belong to inactive results. Active and inactive are the calls of the source. The call rests on the fitted dose curve; in most records, active means well fitted curve in the direction sought with a large enough effect; inconclusive means small, poorly fitted or top-dose-only effect, or another doubt; inactive means no such curve, though single readings can be large; an effect the other way counts as inactive or inconclusive.
# Assays:
# JEG-3 = assay: Primary qHTS to identify gynecologic anti-cancer compounds using libraries of approved drugs and bioactive compounds (AID 1345084); settings: Gynecologic cancer cell panel viability, ATPlite luminescence, 48 h; series mostly up to 57.5 µM; further: nearly all actives have a fitted effect of over 55% in size
# Outline: (§1)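 Five-point cytotoxicity, 48 h drug exposure at 37 C, 5% CO2, on cells seeded 16 h beforehand. ATP content read by ATPlite luminescence.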
# OV90 = assay: as above; settings: Gynecologic cancer cell panel viability, ATPlite luminescence, 48 h; series mostly up to 57.5 µM
# Outline: as §1
# PA-1 = assay: as above; settings: Gynecologic cancer cell panel viability, ATPlite luminescence, 48 h; series mostly up to 57.5 µM
# Outline: as §1
# SKOV3 = assay: as above; settings: Gynecologic cancer cell panel viability, ATPlite luminescence, 48 h; series mostly up to 57.5 µM
# Outline: as §1
# Tov-21-G = assay: as above; settings: Gynecologic cancer cell panel viability, ATPlite luminescence, 48 h; series mostly up to 57.5 µM
# Outline: as §1
# Tov112D = assay: as above; settings: Gynecologic cancer cell panel viability, ATPlite luminescence, 48 h; series mostly up to 57.5 µM
# Outline: as §1
# [1] = qHTS assay to identify inhibitors of the type 1 interferon - major histocompatibility complex class I in skeletal muscle: Counter screen cell viability and HiBit confirmation (AID 1347412); settings: iHSKM muscle cells + IFN-b, HiBiT or CellTiter-Glo, 24 h; for activity change, negative = inhibition: at 45.9 µM (top of the series); on all read-outs here: nearly all actives have a fitted effect of over 60% in size
# Outline: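 HLA-B*08:01–HiBiT knock-in immortalized human myoblasts (C25cl48) stimulated with 4.0 ng/ml human IFN-beta and dosed with compound in a 12-point 1:3 titration (top final 46 uM). After 24 hrs at 37 C, HiBiT lytic luminescence or CellTiter Glo ATP read out.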
# Potency means the concentration at half of the fitted maximal effect.
structure (smiles),measurement,setting,value
Cc1ccc(-c2ccc3c(ccc4sc5c(c43)NC[C@@H](C)NC5=O)n2)cn1,Potency,JEG-3,inactive
same,Potency,OV90,inactive
same,Potency,PA-1,inactive
same,Potency,SKOV3,inactive
same,Potency,Tov-21-G,inactive
same,Potency,Tov112D,inactive
same,"activity change, negative = inhibition",[1]; HiBiT,-1.05%
same,"activity change, negative = inhibition",[1]; Viability,10.5%
COc1ccc(C(=O)n2c(C)c(Cc3cccc(O[C@@H](C)C(=O)O)c3)c3cc(OC(F)(F)F)ccc32)cc1,Potency,JEG-3,inactive
same,Potency,OV90,inactive
same,Potency,PA-1,inactive
same,Potency,SKOV3,inactive
same,Potency,Tov-21-G,inactive
same,Potency,Tov112D,inactive
O=C(N/N=C/c1ccc(O)c(O)c1)c1cc2ccccc2cc1O,Potency,JEG-3,inactive
same,Potency,OV90,inactive
same,Potency,PA-1,inactive
same,Potency,SKOV3,inactive
same,Potency,Tov112D,inactive
CO[C@H]1C[C@@H]2CC[C@@H](C)[C@@](O)(O2)C(=O)C(=O)N2CCCC[C@H]2C(=O)O[C@H]([C@H](C)C[C@@H]2CC[C@H](n3cnnn3)[C@H](OC)C2)CC(=O)[C@H](C)/C=C(\C)[C@@H](O)[C@@H](OC)C(=O)[C@H](C)C[C@H](C)/C=C/C=C/C=C/1C,Potency,JEG-3,inactive
same,Potency,OV90,inactive
same,Potency,PA-1,inactive
same,Potency,SKOV3,inactive
same,Potency,Tov112D,inactive
COC(=O)[C@@]1(c2ccc(C)cc2)C[C@H]1CN1CCC(O)(c2ccccc2)CC1,Potency,JEG-3,inactive
same,Potency,OV90,inactive
same,Potency,PA-1,inactive
same,Potency,SKOV3,inactive
same,Potency,Tov-21-G,inactive
same,Potency,Tov112D,inactive
C[C@@H]1CCN(C(=O)N2CCCC2)C[C@@H]1N(C)c1ncnc2[nH]ccc12,Potency,JEG-3,inactive
same,Potency,OV90,inactive
same,Potency,PA-1,inactive
same,Potency,SKOV3,inactive
same,Potency,Tov112D,inactive
O=C(/C=C/c1cccc(S(=O)(=O)Nc2ccccc2)c1)NO,Potency,JEG-3,4.47 µM (active)
same,Potency,OV90,3.98 µM (active)
same,Potency,PA-1,1.26 µM (active)
same,Potency,SKOV3,11.2 µM (active)
same,Potency,Tov112D,3.98 µM (active)
same,Potency,[1]; HiBiT,3.13 µM (active)
same,"activity change, negative = inhibition",[1]; Viability,-9.07%
C=C1CN(Cc2ccc(C(=O)Nc3ccccc3N)cc2)C(=O)c2ccccc21,Potency,JEG-3,5.62 µM (active)
same,Potency,OV90,6.31 µM (active)
same,Potency,PA-1,2.24 µM (active)
same,Potency,SKOV3,1.41 µM (active)
same,Potency,Tov112D,3.98 µM (active)
CN1CCN(C2CCC(n3cc(-c4ccc(Oc5ccccc5)cc4)c4c(N)ncnc43)CC2)CC1 (stereo not given),Potency,JEG-3,inactive
same,Potency,OV90,17.8 µM (active)
same,Potency,PA-1,3.55 µM (active)
same,Potency,SKOV3,3.55 µM (active)
same,Potency,[1]; HiBiT,15.7 µM (active)
same,Potency,[1]; Viability,11.1 µM (active)
COc1ccc2cc(C(C)C(=O)Oc3ccc(C(N)=S)cc3)ccc2c1 (stereo not given),Potency,JEG-3,inactive
same,Potency,OV90,inactive
same,Potency,PA-1,inactive
same,Potency,SKOV3,inactive
same,Potency,Tov-21-G,inactive
same,Potency,Tov112D,inactive
CCCOc1ccc(-c2nc(OC)c3ccccc3n2)cc1,Potency,JEG-3,inactive
same,Potency,OV90,inactive
same,Potency,PA-1,inactive
same,Potency,Tov-21-G,inactive
same,Potency,Tov112D,inactive
CC(C)CCC1(O)C(=O)C(C)(C)C(O[C@@H]2O[C@H](CO)[C@@H](O)[C@H](O)[C@H]2O)C(C)(C)C1O (stereo not given in full),Potency,JEG-3,inactive
same,Potency,OV90,inactive
same,Potency,PA-1,inactive
same,Potency,SKOV3,inactive
same,Potency,Tov-21-G,inactive
same,Potency,Tov112D,inactive
C[C@@H]1C(=O)OC[C@H]2C(C(=O)O)=C[C@@H]3CC(C)(C)C[C@]312,Potency,JEG-3,inactive
same,Potency,OV90,inactive
same,Potency,PA-1,inactive
same,Potency,SKOV3,inactive
same,Potency,Tov112D,inactive
COc1c2cc(c(O)c1OC)-c1cc(ccc1O)CCC(O)CCCC2 (stereo not given),Potency,JEG-3,inactive
same,Potency,OV90,inactive
same,Potency,PA-1,inactive
same,Potency,SKOV3,inactive
same,Potency,Tov-21-G,inactive
same,Potency,Tov112D,inactive
CC(C)Oc1ccc(C(=O)NC(CNC(=O)CN(C)C)Cc2ccc(-c3cn4cccc(C(C)O)c4n3)cc2)cc1Cl (stereo not given),Potency,JEG-3,inactive
same,Potency,OV90,inactive
same,Potency,PA-1,0.316 µM (active)
same,Potency,SKOV3,inactive
same,Potency,Tov112D,0.316 µM (active)
O=S(=O)(Nc1ccccn1)c1ccc(N=Cc2c(O)[nH]c3ccc4ncsc4c23)cc1,"activity change, negative = cytotoxicity",JEG-3,3.65% [at 11.6 µM]
same,"activity change, negative = cytotoxicity",OV90,-9.17% [at 11.6 µM]
same,"activity change, negative = cytotoxicity",PA-1,-2.66% [at 11.6 µM]
same,"activity change, negative = cytotoxicity",Tov-21-G,18.8% [at 11.6 µM]
CCC(C)C(=O)OC1CC(O)C23C4OCC5(C(O)CC2C1(C)C(O)O4)C3C(=O)C(O)C1(C)C(O)(c2ccoc2)CC2OC251 (stereo not given),Potency,JEG-3,inactive
same,Potency,OV90,1.26 µM (active)
same,Potency,PA-1,3.16 µM (active)
same,Potency,SKOV3,3.16 µM (active)
same,Potency,Tov112D,3.55 µM (active)
Clc1cc2c(NC3CCCC3)nnc(-c3ccncc3)c2cc1Cl,Potency,JEG-3,inactive
same,Potency,OV90,inactive
same,Potency,PA-1,inactive
same,Potency,Tov-21-G,inactive
same,Potency,Tov112D,inactive
CC(C)=CCC(O)/C(C)=C/CO[C@@H]1O[C@H](CO)[C@@H](O)[C@H](O)[C@H]1O (stereo not given in full),Potency,JEG-3,inactive
same,Potency,OV90,inactive
same,Potency,PA-1,inactive
same,Potency,Tov-21-G,inactive
same,Potency,Tov112D,inactive
C/C(=C/CO)CC[C@@H]1[C@@](C)(O)CCC2C(C)(C)CCC[C@]21C (stereo not given in full),Potency,JEG-3,inactive
same,Potency,OV90,inactive
same,Potency,PA-1,inactive
same,Potency,Tov-21-G,inactive
same,Potency,Tov112D,inactive
CN1c2ccccc2C(=O)N2CCC3c4ccccc4NC3C21 (stereo not given),Potency,JEG-3,3.98 µM (active)
same,Potency,OV90,inactive
same,Potency,PA-1,4.47 µM (active)
same,Potency,Tov-21-G,6.31 µM (active)
same,Potency,Tov112D,1.78 µM (active)
CC(C)[C@@H]1C(=O)N(S(C)(=O)=O)[C@@H]2CCN(C(=O)/C=C/CN3CCCCC3)[C@H]21,Potency,JEG-3,inactive
same,Potency,OV90,inactive
same,Potency,PA-1,inactive
same,Potency,Tov-21-G,inactive
same,Potency,Tov112D,inactive
